Laboratory results as given in PubChem BioAssay (EPA / NIEHS).
Inconclusive results are not listed. Activity calls are given as the source filed them. How the source made its calls: active means hit-call score of the fitted dose curve at least 0.9, where 1 is the maximum; inconclusive means response in the unintended direction; inactive means score below 0.9.

assay: ATG_M_32_TRANS: Attagene TRANS-FACTORIAL HepG2 Assay for M32 Transcription Factor (Internal Marker) (AID 2282984); details: HepG2 Attagene TRANS M32 internal marker reporter
Protocol: ATG_TRANS is a cell-based, multiplexed-readout assay that uses HepG2, a human liver cell line, with measurements taken at 24 hours after chemical dosing in a 24-well plate.ATG_M_32_TRANS is one of 30 assay component(s) measured or calculated from the ATG_TRANS assay. It is designed to make measurements of mRNA induction, a form of inducible reporter, as detected with fluorescence intensity signals by Reverse transcription polymerase chain reaction (RT-PCR) and Capillary electrophoresis technology.Data from the assay component ATG_M_32_TRANS was analyzed into 1 assay endpoint. This assay endpoint, ATG_M_32_TRANS, was analyzed in the positive analysis fitting direction relative to DMSO as the negative control and baseline of activity. Using a type of inducible reporter, measures of mRNA for gain-of-signal activity can be used to understand the background control at the transcription factor-level as they relate to the gene . Furthermore, this assay endpoint can be referred to as a secondary readout, because this assay has produced multiple assay endpoints where this one serves a background control function. To generalize the intended target to other relatable targets, this assay endpoint is annotated to the background measurement intended target family, where the subfamily is internal marker.
Human liver HepG2 cells are transiently transfected with multiple reporter transcription units (MRTUs) in 6-well plates using FuGene 6 reagent (Roche; 3 ml FuGene/1 mg DNA). The MRTU constructs are regulated by a cis-regulating element (promoter). […] A major difference between the CIS and TRANS system is that in CIS activities of endogenous TFs are measured, whereas the TRANS assay evaluates changes in activities of exogenous, chimeric NR-Gal4 proteins. […] At the end of 24 hour incubation, total RNA was isolated using TriZol reagent (Invitrogen). The isolated RNA is then reverse-transcribed using oligo(dT) primer and Mo-MLV reverse transcriptase (Invitrogen) with DNAse I (Ambion) treatment for 30 min. The one-tenth of the produced cDNA was amplified by PCR using Taq DNA polymerase (Invitrogen) and two reporter sequence-specific primers. The PCR products were fluorescently labeled by primer extension with 6-arboxyfluorescein (6-FAM) 5'-labeled reporter sequence-specific primer (2 min at 95 C, 20 s at 68 C and 10 min at 72 C) and these products were digested with 5U of HpaI (New England Biolabs) for 2h at 37 C. The fragments were purified using Qiaquick PCR columns (Qiagen), analyzed on an ABI 3130xL genetic analyzer (Applied Biosystems) with peak positions identified by using a set of X-rhodamine (ROX)-labeled MapMarker1000 molecular weight standards (BioVentures). The raw capillary electrophoresis data was processed using Attagraph software (Attagene).

outcome, inactive:
Cn1c(=O)c2c(ncn2C)n(C)c1=O, O=C(O)c1cccc(N(Cc2cccnc2)c2ccc(OC(F)F)c(OC(F)F)c2)c1, O=C1CCC(N2C(=O)c3ccccc3C2=O)C(=O)N1 (stereo not given), Cc1ccc(C)c(O)c1, O=C1OC(=O)C2C3C=CC(C3)C12 (stereo not given), O=C(NS(=O)(=O)/C=C/c1ccccc1)c1ccc(F)cc1Cl, CNS(=O)(=O)c1cc(C(=O)N2CCC(CCN3C4CCC3CC(n3c(C)nc5ccccc53)C4)(c3cccc(F)c3)CC2)c(Cl)cc1F (stereo not given), CNCc1ccc(NC(=O)c2c[nH]c3c2C(=O)CCC3)cc1, COc1ccc2sc(C(=O)Nc3nnn[nH]3)c(OC(C)C)c2c1, CCOC(=O)CC(CC(=O)OCC)(OC(C)=O)C(=O)OCC, CCOC(=O)COc1ccc2c(c1)CC(NCC(O)c1cccc(Cl)c1)CC2 (stereo not given), O=C(O)c1cc(N=Nc2ccc(S(=O)(=O)Nc3ccccn3)cc2)ccc1O, CCCCCCCCCCCCCCCO, On1ccccc1=S, Cc1[nH]cnc1C[C@H]1CCc2c(C)c3ccccc3n2C1=O, CC[C@H](C)C(=O)O[C@H]1C[C@@H](C)C=C2C=C[C@H](C)[C@H](CC[C@@H]3C[C@@H](O)CC(=O)O3)[C@H]21, O=C(CCCCCCCCc1cccnc1)N1CCC(C=C(c2ccccc2)c2ccccc2)CC1, CC/C(=C\C(=N/O)C(N)=O)C(C)[N+](=O)[O-] (stereo not given), CC(C)CCO, CC(C)=CCCC(C)CCO (stereo not given), CCOC(=O)c1ccc(C2CCC(NC[C@H](O)COc3ccc(O)c(NS(C)(=O)=O)c3)CC2)cc1 (stereo not given in full), COCCOc1cc2cc(C(=O)NC3CCN(C(C)C)CC3)n(CC(=O)Nc3ccc(Cl)cn3)c2cn1, CCCN(C1CCN(C(=O)C2CCNCC2)CC1)[C@@H]1CCc2ccc(OC)cc2C1, CC[C@H]1OC(=O)[C@H](C)[C@@H](O[C@H]2C[C@@](C)(OC)[C@@H](O)[C@H](C)O2)[C@H](C)[C@@H](O[C@@H]2O[C@H](C)C[C@H](N(C)C)[C@H]2O)[C@](C)(O)C[C@@H](C)C(=O)[C@H](C)[C@@H](O)[C@]1(C)O, CC(=O)OC[C@H]1O[C@@](COC(C)=O)(O[C@H]2O[C@H](COC(C)=O)[C@@H](OC(C)=O)[C@H](OC(C)=O)[C@H]2OC(C)=O)[C@@H](OC(C)=O)[C@@H]1OC(C)=O, COCCOCCOCCOC, CC(C)=CCCC(C)=CC=O, CC(C)CCCCCCCOC(=O)CCCCC(=O)OCCCCCCCC(C)C, CC(C)(O)c1coc(S(=O)(=O)NC(=O)Nc2c3c(cc4c2CCC4)CCC3)c1, C=CC(=C)CCC=C(C)C, Fc1ccccc1[C@@H](F)COC1CCC(Nc2ncnc3[nH]ncc23)CC1 (stereo not given in full), O=P(OC(CCl)CCl)(OC(CCl)CCl)OC(CCl)CCl, Cn1c(=O)cc(Oc2ccc(F)cc2F)c2cnc(NCC(C)(C)O)nc21, CC(C)=CCC/C(C)=C\CO, CCN(C(=O)c1cc(C)cc(OC[C@H](C)Nc2ccncc2)c1)C(C)C, CCCCCCCCCCCCc1ccccc1, COC(=O)c1ccccc1O, C=CCCCCCCCCC(=O)O, CC(=O)c1ccc2c(c1)[C@H](NC(=O)c1ccc(F)cc1)[C@@H](O)C(C)(C)O2, Clc1nc(Cl)c(Cl)c(Cl)c1Cl
